Drawing on PubChem BioAssay (NCI), this text covers growth inhibition for 21 compounds.

A short description of test [1]: NCI Yeast Anticancer Drug Screen. Data for the rad50 strain (AID 155).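 Note: 0% = growth of vehicle-only cultures of the same strain.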 As to conditions: S. cerevisiae rad50 strain growth inhibition; at 50.0 µM; active compounds read high. In outline:
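DNA repair mutant yeast, compound exposure, growth read-out; inhibition is taken relative to vehicle.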

Test [2] is described as follows: NCI Yeast Anticancer Drug Screen. Data for the mec2-1 strain (AID 157). As to conditions: S. cerevisiae mec2-1 strain, at 50.0 µM, active compounds read high. In outline:
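Using mec2-1 yeast: add compound, measure growth, express inhibition versus vehicle-treated cultures.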

Test [3] is described as follows: NCI Yeast Anticancer Drug Screen. Data for the sgs1 mgt1 strain (AID 161).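 Note: 0% = growth of cultures given vehicle only.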 To be noted: S. cerevisiae sgs1 mgt1 strain, at 50.0 µM, active compounds read high. The method, boiled down:
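Yeast cells carrying a defined DNA-repair defect were exposed to test compounds. Growth inhibition was measured relative to vehicle-treated controls.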

Test [4] can be described thus: NCI Yeast Anticancer Drug Screen. Data for the cln2 rad14 strain (AID 165).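 Note: 0% = growth equal to vehicle treated cultures.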 To be noted: S. cerevisiae cln2 rad14 strain, at 50.0 µM, active compounds read high. In outline: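 Yeast strain cln2 rad14, bearing defects in cell cycle control and DNA repair, serves as the test system; values reflect growth inhibition compared with vehicle.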
Test [5] can be described thus: NCI Yeast Anticancer Drug Screen. Data for the bub3 strain (AID 167). As to conditions: S. cerevisiae bub3 mutant strain, at 50.0 µM, active compounds read high. The method, boiled down: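 In this screen, a yeast mutant lacking normal mitotic checkpoint function is challenged with compound. Relative growth versus vehicle gives the inhibition value.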
Test [6] in a line: NCI Yeast Anticancer Drug Screen. Data for the mlh1 rad18 strain (AID 175). As to conditions: S. cerevisiae mlh1 rad18 strain growth inhibition; at 50.0 µM; active compounds read high. The method, boiled down: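 Steps: expose repair-defective yeast to compound; measure growth; express inhibition against vehicle-treated controls.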

Structures are written as SMILES. Compounds without any hit were thinned out: in the full panel of roughly 79,000, 15% have a hit. A number with no mark means an inactive call. Active and inactive are the calls of the source. Cut-off read from the data, not from the text of the source: active = growth inhibition above about 70%; inactive = the rest.

For `CO[C@@]12[C@@H]3N[C@@H]3CN1C1=C(C(=O)C(Nc3ccc(O)cc3C)=C(C)C1=O)[C@@H]2COC(N)=O`, the growth inhibition was 61% in test [1]; 29.1% in test [2]; 20% in test [3]; 44.4% in test [4]; -14.6% in test [5]; 71% (active) in test [6].
In the case of `O=[N+]([O-])c1cc(Br)c(O)c(Br)c1`, the growth inhibition in test [1] is 12.2%; in test [2], 18.8%; in test [3], 5.15%; in test [4], -37.4%; in test [5], 6.75%; in test [6], 32.3%.
On to `CC(=O)CC(C)=O.CC(=O)CC(C)=O.[Cl][Sn][c]1ccccc1`, for which the growth inhibition in test [1] was 40.8%; in test [2] it was 23.7%; in test [3], 49.6%; in test [4] it was 8.4%; in test [5], 35.1%; in test [6] it was 57.5%.
For the compound `CCN1CCC2OCOC2C1` (stereo unspecified), the growth inhibition in test [1] is 8.5%; in test [2], 2.85%; in test [3], 2.9%; in test [4] it was 0.5%; in test [5] it was -0.05%; in test [6], 33.6%.
For the compound `N#CCN(CC#N)[N+](=O)[O-]`, the growth inhibition was 6.8% in test [1]; -4.95% in test [2]; -14.2% in test [3]; -6% in test [4]; -26.3% in test [5]; 0.4% in test [6].
Consider `Cc1ccc(NC(=O)C(=O)C2C(=O)NC(=O)NC2=O)c(C)c1`, for which the growth inhibition in test [1] was 13.9%; in test [2], 9.75%; in test [3], 5.75%; in test [4], 11.2%; in test [5], 15.9%; in test [6] it was 17.6%.
Consider `O=NN1CCCCCCC1C(=O)O` (stereo unspecified), for which the growth inhibition in test [1] was 1.3%; in test [2] it was 6.55%; in test [3], -14.7%; in test [4], -22.8%; in test [5] it was 9.15%; in test [6], 19.5%.
On to `O=C(CCc1ccccc1)Nc1ccc(Cl)cc1C(=O)c1ccccc1`, for which the growth inhibition was -0.85% in test [1]; 20.2% in test [2]; 24.4% in test [3]; -26.2% in test [4]; 54.1% in test [5]; 28.6% in test [6].
On to `Cc1c(Cl)cc([N+](=O)[O-])c(O)c1[N+](=O)[O-]`, for which the growth inhibition is 6.1% in test [1]; -1.45% in test [2]; 5% in test [3]; 30.7% in test [4]; 26.1% in test [5]; 7.85% in test [6].
Take `CCOP(=O)(OCC)/C(C#N)=C/c1ccccc1`: the growth inhibition in test [1] was 19.2%; in test [2] it was -23.1%; in test [3], -8.95%; in test [4] it was -33.8%; in test [5] it was -11.3%; in test [6] it was 19.6%.
As for `CCOP(N)(=O)SC` (stereo unspecified), the growth inhibition is -11.1% in test [1]; 8% in test [2]; -11.8% in test [3]; -12.8% in test [4]; -7.45% in test [5]; 23.6% in test [6].
For `CCCOP(=O)(OCCC)C(=O)Nc1ccc(Br)cc1`, the growth inhibition in test [1] is -25.7%; in test [2] it was 2.95%; in test [3], 6.25%; in test [4] it was -24.1%; in test [5], 25%; in test [6], -9.5%.
Regarding `COc1ccc2c(c1)C1(C=N2)CCN(C(C)=O)CC1`, the growth inhibition in test [1] was 3.25%; in test [2] it was -17.1%; in test [3], -16.4%; in test [4], 17.1%; in test [5], -9.75%; in test [6] it was -24.8%.
In the case of `CC1(C)CC(N2CCCCC2)=CC(=[N+]2CCCCC2)C1`, the growth inhibition is -6.55% in test [1]; -2% in test [2]; 22.3% in test [3]; 0.1% in test [4]; -5.85% in test [5]; -10.6% in test [6].
In the case of `[Cl][Pt][Cl].c1ccc([PH+](c2ccccc2)c2ccccc2)cc1.c1ccc([PH+](c2ccccc2)c2ccccc2)cc1`, the growth inhibition in test [1] is -1.7%; in test [2], 4.75%; in test [3], -4.95%; in test [4], -6.6%; in test [5], -1.6%; in test [6], -16.9%.
Take `Nc1ccc(C(=O)O)cc1[As](O)O`: the growth inhibition was -15.1% in test [1]; -4.05% in test [2]; 5.95% in test [3]; -6.4% in test [4]; 0.6% in test [5]; -17.8% in test [6].
As for `CC1=CC2OC3CC4OC(=O)/C=C/C=C/C(=O)OCC/C(C)=C/C(=O)OCC2(CC1O)C4(C)C31CO1` (stereo unspecified), the growth inhibition in test [1] was 92.3% (active); in test [2] it was 93.6% (active); in test [3], 93% (active); in test [4], 91.7% (active); in test [5], 91.8% (active); in test [6], 90.9% (active).
For the compound `Nc1cccc(SC2CC(=O)N(c3ccc(Cl)cc3C(=O)c3ccccc3)C2=O)c1` (stereo unspecified), the growth inhibition in test [1] is 16.6%; in test [2], -4.6%; in test [3], 34.2%; in test [4] it was 26.4%; in test [5], 19.9%; in test [6], 22.9%.
For the compound `Nc1c([N+](=O)[O-])cncc1[N+](=O)[O-]`, the growth inhibition in test [1] is -30.6%; in test [2] it was -4.15%; in test [3] it was -14.3%; in test [4], -40.6%; in test [5], -41.9%; in test [6], -6.8%.
In the case of `CCOP(=O)(NCc1ccccc1)c1ccc(N)cc1` (stereo unspecified), the growth inhibition is 6.05% in test [1]; -6.45% in test [2]; 7.65% in test [3]; 1.95% in test [4]; -0.5% in test [5]; 7.15% in test [6].
Regarding `O=C(O)C1C2c3ccccc3C(c3ccccc32)C1C(=O)NCC1CC1` (stereo unspecified), the growth inhibition in test [1] was 51.5%; in test [2] it was 7.55%; in test [3] it was 10.4%; in test [4], 13.6%; in test [5], 21.4%; in test [6], 24.2%.
